Data reported in PubChem BioAssay (NCI).
Compounds without any hit were thinned out: in the full panel of roughly 79,000, 15% have a hit. Active and inactive are the calls of the source. No stated cut-off is given here; in the data, active means growth inhibition above about 70%; inactive means the rest.

Columns and labels:
[1] = NCI Yeast Anticancer Drug Screen. Data for the rad50 strain (AID 155);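 further: 0% = growth of vehicle-only cultures of the same strain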; conditions: S. cerevisiae rad50 strain growth inhibition; at 50.0 µM; active compounds read high
How it was run: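 Vehicle-treated cultures provide the reference for the growth inhibition reported for compound-exposed, repair-deficient yeast.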

[2] = NCI Yeast Anticancer Drug Screen. Data for the mec2-1 strain (AID 157); conditions: S. cerevisiae mec2-1 strain, at 50.0 µM, active compounds read high
How it was run: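 Strain: mec2-1 (DNA repair/cell cycle alteration). Compound exposure, then growth measured; inhibition expressed relative to vehicle.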

[3] = NCI Yeast Anticancer Drug Screen. Data for the sgs1 mgt1 strain (AID 161);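 further: 0% = growth of cultures given vehicle only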; conditions: S. cerevisiae sgs1 mgt1 strain, at 50.0 µM, active compounds read high
How it was run: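 Genetically altered yeast, compound exposure, growth inhibition relative to vehicle.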

[4] = NCI Yeast Anticancer Drug Screen. Data for the cln2 rad14 strain (AID 165);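 further: 0% = growth equal to vehicle treated cultures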; conditions: S. cerevisiae cln2 rad14 strain, at 50.0 µM, active compounds read high
How it was run: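 Compounds are applied to the cln2 rad14 yeast strain, and growth is then compared with that of vehicle-treated cultures to give inhibition.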

[5] = NCI Yeast Anticancer Drug Screen. Data for the bub3 strain (AID 167); conditions: S. cerevisiae bub3 mutant strain, at 50.0 µM, active compounds read high
How it was run: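 Mutant yeast screening strain plus compound; vehicle-treated cultures serve as the 0% inhibition reference.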

[6] = NCI Yeast Anticancer Drug Screen. Data for the mlh1 rad18 strain (AID 175); conditions: S. cerevisiae mlh1 rad18 strain growth inhibition; at 50.0 µM; active compounds read high
How it was run: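 Read-out is yeast growth inhibition, calculated against vehicle-only controls. The compound was applied to a strain engineered with DNA damage repair alterations.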

Measured: growth inhibition

O=C1CC(c2ccccc2)Oc2cc(O)cc(O)c21 (stereo unspecified)
inactive: [1] 9.1% | [2] -30.8% | [3] 9.2% | [4] 22.6% | [5] -14.4% | [6] 16.7%

FC12CCC(c3ccccc3)(CC1)CC2
inactive: [1] 11.8% | [2] -8.55% | [3] -4% | [4] -30.1% | [5] -3.5% | [6] -7.4%

Cc1nc2ccccc2c(=O)n1NC(=O)c1ccccc1O
inactive: [1] -7.45% | [2] -53.6% | [3] -7.6% | [4] 11.5% | [5] -4.1% | [6] 17.1%

CC(C)c1cc2c(O)c(c1)Cc1cc(C(C)C)cc(c1O)Cc1cc(C(C)C)cc(c1O)Cc1cc(C(C)C)cc(c1O)Cc1cc(C(C)C)cc(c1O)Cc1cc(C(C)C)cc(c1O)C2
inactive: [1] -21.1% | [2] -0.85% | [3] -14.8% | [4] 14.6% | [5] 3.55% | [6] -24.1%

CC(=O)NC1C(O)C(O)C(CO)OC1n1ncc(=O)[nH]c1=O (stereo unspecified)
inactive: [1] 13.1% | [2] 22.8% | [3] -14.2% | [4] -18.9% | [5] -20.4% | [6] -37.9%

CC(Cl)S(N)(=O)=O (stereo unspecified)
inactive: [1] -11.7% | [2] -11.7% | [3] -19.2% | [4] -6.45% | [5] 7.45% | [6] 2.15%

C[C@@H](CO)OCOCc1ccccc1
inactive: [1] 7.5% | [2] -1.25% | [3] 4% | [4] 18.5% | [5] 7.3% | [6] 19.5%

Cc1cc(Cl)ccc1N=C1NC(=O)C(CC(=O)Nc2ccc(Cl)cc2Cl)S1 (stereo unspecified)
inactive: [1] 14.8% | [2] 13.1% | [3] -2.35% | [4] -46.4% | [5] -4.3% | [6] 19.8%

NC1=NCCN1
inactive: [1] 31.9% | [2] 11.3% | [3] 3.5% | [4] -1.85% | [5] 16.8% | [6] 24.3%

Cc1c(Br)cc(C(=O)O)c(O)c1Br
inactive: [1] -4.95% | [2] 2.05% | [3] 19.6% | [4] -29.2% | [5] -26.6% | [6] 3.05%

COc1ccc2c3c([nH]c2c1[N+](=O)[O-])C(C)N(C)CC3 (stereo unspecified)
inactive: [1] -0.1% | [2] 7.5% | [3] 21.1% | [4] 25.3% | [5] 0.8% | [6] 33.2%

CC(=O)OC1[C@@H](OC(C)=O)[C@H](OC(C)=O)C2(CO2)[C@H](OC(C)=O)[C@H]1OC(C)=O (stereo partly specified)
inactive: [1] -7.05% | [2] -4.45% | [3] -6.4% | [4] -29.6% | [5] -0.15% | [6] 12.8%

COc1ccccc1/C=C1\CCC(CCN2CCOCC2)C1=O (stereo unspecified)
inactive: [1] 44.4% | [2] 37.7% | [3] 52.5% | [4] 58.6% | [5] 39.9% | [6] 41.5%

C=C(C)C12CC3CC(/C(=N/O)C(C1)/C3=N\O)[C@@]2(C)O (stereo partly specified)
inactive: [1] -31.8% | [2] -34.8% | [3] -46% | [4] -8.2% | [5] -26.9% | [6] -59%

CN1C(c2ccccc2)=C(C#N)C(=O)CC(c2cccs2)N1C (stereo unspecified)
inactive: [1] -8% | [2] 7.45% | [3] 33.6% | [4] -1.5% | [5] 8.15% | [6] 8.25%

CCCCCCCCCCCc1noc2c1C(=O)C(O)CC2 (stereo unspecified)
inactive: [1] 36.5% | [2] -3.05% | [3] -1.05% | [4] 40.4% | [5] -69% | [6] 5.25%

Cc1cc(C(=O)C[n+]2ccccc2)c(CN2C(=O)c3ccccc3C2=O)c(=O)n1C
inactive: [1] 14.8% | [2] -14.3% | [3] -3.9% | [4] -19.1% | [5] 6.3% | [6] 6.55%

O=C(Nc1ccc(N=C=S)cc1Cl)c1cc(Cl)cc(Cl)c1O
inactive: [2] 56.9% | [4] 67.7%
active: [1] 82.3% | [3] 78.5% | [5] 82.5% | [6] 82.5%

CCCCCCCCCCCCCCCCOc1ccc2ccccc2c1
inactive: [1] 4.15% | [2] -6.25% | [3] 14.9% | [4] -56.4% | [5] 10.2% | [6] 29.2%

O=[N+]([O-])c1cc2c(c3nonc13)OCCCCO2
active: [6] 77%
inactive: [1] 5.95% | [2] 25.5% | [3] 47.4% | [4] 23.2% | [5] 23.7%

COc1ccc(NC(=O)COC(=O)c2cccc3c(=O)c4ccccc4[nH]c23)cc1
inactive: [1] 43.4% | [2] 41.2% | [3] 27.4% | [4] 23.2% | [5] 21.2% | [6] 48.6%

Cc1ccc(S(=O)(=O)Nc2ccc(C(=O)Cl)cc2)cc1
inactive: [1] 4.8% | [2] 25.4% | [3] 23.5% | [4] 6.9% | [5] 27.4% | [6] 11.8%

N#CSCC(=O)CCC(=O)O
inactive: [1] -2.75% | [2] 0.7% | [3] -8.8% | [4] -15% | [5] 3.75% | [6] -1.1%

O=C1NS(=O)(=O)c2cc(Cl)ccc21
inactive: [1] -34.3% | [2] -22.1% | [3] -23.8% | [4] -18.4% | [5] -1.85% | [6] -12.8%

O=c1cc2n(c(=O)n1Cc1ccccc1)CCC2
inactive: [1] 10.9% | [2] 4.25% | [3] 1.55% | [4] 1.5% | [5] -3.9% | [6] -6%

CCOC(=O)c1cc2c(OC)cc(OC)cc2oc1=O
inactive: [1] 21.8% | [2] 2.6% | [3] 25.1% | [4] 32.8% | [5] 28.9% | [6] 2.55%

CC1(C)C(=O)N(c2ccccc2)C1c1ccccc1 (stereo unspecified)
inactive: [1] -6.2% | [2] -5.4% | [3] -1.5% | [4] -40.5% | [5] 12.1% | [6] -5.7%

O=COCCO
inactive: [1] -12.6% | [2] -5.6% | [3] 7.6% | [4] -9.85% | [5] 1.75% | [6] -9.1%

CCc1c(CNc2ccc(Cl)c(Cl)c2)ccc2nc(N)nc(N)c12
active: [1] 90.7% | [2] 92.2% | [3] 91.9% | [4] 90% | [5] 90.5% | [6] 89.7%

CC(=O)Oc1c(Br)cc(C(=O)c2ccccc2C(=O)c2cc(Br)c(OC(C)=O)c(Br)c2)cc1Br
inactive: [1] 13.9% | [2] 25.5% | [3] 21.6% | [4] -16.3% | [5] 11.9% | [6] 13.7%

CN(C)CC(/C(Cc1ccccc1)=N\NC(=S)NN)c1ccccc1 (stereo unspecified)
inactive: [1] 23.1% | [2] 9.55% | [3] 38.2% | [4] 21.4% | [5] -3.25% | [6] 13.7%

CC(C)(N)COC(=O)c1ccc([N+](=O)[O-])cc1
inactive: [1] 3.4% | [2] -23.7% | [3] 7.1% | [4] 0.15% | [5] 12.2% | [6] 10.2%

O=C(c1ccc(Cl)cc1)N(C(=S)N1CCN(c2ccccc2)CC1)C1CCCCC1
inactive: [1] 7.95% | [2] -11.3% | [3] -19.5% | [4] 22.7% | [5] -21% | [6] -4.05%

O=C(CC(=O)N1N=C(n2ccc3ccccc32)CC1c1ccccc1)Nc1cccc(Cl)c1 (stereo unspecified)
inactive: [1] -35.5% | [2] -15.3% | [3] -11.8% | [4] 12.1% | [5] -3.5% | [6] -5.85%

COC(=O)c1cc(=O)n(C)c2ccc(OC)cc12
inactive: [1] 21.1% | [2] 10.8% | [3] -5.3% | [4] 9.75% | [5] 13.6% | [6] 20.7%

O=C1C=CC(=O)c2c1ccc1c3ccccc3n(CCCCCn3c4ccccc4c4ccc5c(c43)C(=O)C=CC5=O)c21
inactive: [1] -20.8% | [2] -9.85% | [3] -18.2% | [4] 0.8% | [5] -28.4% | [6] -19%

CSc1nc(NC2OCC(O)C(O)C2O)c(Br)c(=O)n1C (stereo unspecified)
inactive: [1] 9.05% | [2] 15.8% | [3] -0.75% | [4] 1.95% | [5] 6.3% | [6] 36%

CC(NC(=O)CNP(=O)(c1ccccc1)c1ccccc1)C(=O)NC(Cc1ccccc1)C(=O)OCc1ccccc1 (stereo unspecified)
inactive: [1] 9.8% | [2] 4.3% | [3] 20.1% | [4] -4.5% | [5] -9.55% | [6] 30.1%

CC1(C)N=C(C(N)=O)c2ncn(CCCO)c2N1
inactive: [1] -13.5% | [2] -12.6% | [3] -48.4% | [4] 23.2% | [5] -0.35% | [6] -6.8%

N#Cc1c(C#N)c(-c2cccc([N+](=O)[O-])c2)n(-c2ccccc2)c1N
inactive: [1] 15.9% | [2] 15.5% | [3] -35.6% | [4] 2.15% | [5] -16.6% | [6] -16.5%

Nc1nc(N)c2ncn(-c3ccc(Cl)cc3)c2n1
inactive: [1] -0.7% | [2] 14.2% | [3] 9.8% | [4] -21.4% | [5] -0.85% | [6] 8.4%
